This is an account of results in PubChem BioAssay (Tox21).

Unmarked numbers belong to inactive results. Inconclusive results are not listed. Calls of active or inactive are those of the source. Calls follow the shape of the full dose curve.
% is scaled to controls: 0 for no effect and ±100 for the full control effect.

Sequence of 5-hydroxytryptamine receptor 2A (Homo sapiens) (P28223 whole entry, looked up): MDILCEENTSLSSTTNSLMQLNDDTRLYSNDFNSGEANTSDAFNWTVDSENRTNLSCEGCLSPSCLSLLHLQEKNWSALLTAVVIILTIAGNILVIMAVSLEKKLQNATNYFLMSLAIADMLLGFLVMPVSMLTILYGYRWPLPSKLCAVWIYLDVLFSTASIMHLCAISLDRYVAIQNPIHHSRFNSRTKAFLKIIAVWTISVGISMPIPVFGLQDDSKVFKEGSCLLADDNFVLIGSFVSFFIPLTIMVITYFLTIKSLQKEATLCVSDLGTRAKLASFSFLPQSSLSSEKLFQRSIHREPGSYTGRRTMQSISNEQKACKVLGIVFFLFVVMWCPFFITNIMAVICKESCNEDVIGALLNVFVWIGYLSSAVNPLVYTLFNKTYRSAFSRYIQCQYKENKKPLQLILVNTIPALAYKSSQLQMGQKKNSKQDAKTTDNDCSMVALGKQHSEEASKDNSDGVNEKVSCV
Sequence of Muscarinic acetylcholine receptor M1 (Homo sapiens) (P11229 whole entry, looked up): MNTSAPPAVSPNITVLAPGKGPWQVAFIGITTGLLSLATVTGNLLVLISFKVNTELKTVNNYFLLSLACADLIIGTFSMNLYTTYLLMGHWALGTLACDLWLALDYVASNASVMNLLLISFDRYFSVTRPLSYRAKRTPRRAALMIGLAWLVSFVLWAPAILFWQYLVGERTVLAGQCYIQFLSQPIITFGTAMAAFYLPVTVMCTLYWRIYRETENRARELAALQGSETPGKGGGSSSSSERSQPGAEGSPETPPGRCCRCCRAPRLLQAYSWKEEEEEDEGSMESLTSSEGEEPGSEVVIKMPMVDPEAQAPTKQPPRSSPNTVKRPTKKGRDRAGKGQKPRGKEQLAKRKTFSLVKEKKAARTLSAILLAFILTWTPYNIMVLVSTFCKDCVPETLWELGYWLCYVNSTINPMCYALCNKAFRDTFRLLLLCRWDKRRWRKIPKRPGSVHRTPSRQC

The first assay addresses 5-hydroxytryptamine receptor 2A (Homo sapiens) (UniProt P28223). The experiment in a line: 5-hydroxytryptamine receptor 2A (HTR2A) small molecule agonists, cell-based qHTS assay (AID 1963587). Also: nearly all actives have a fitted effect of over 30% in size. Also: potency is read from the fitted curve at half-maximal effect. The note with it: HTR2A-CHO cells, calcium flux fluorescence, agonist mode; series mostly up to 76.8 µM; activation: at the top concentration. Summed up:
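HTR2A-CHO cells, plated 18 h at 37 C/5% CO2, dye-loaded 1 h at 37 C; compounds in DMSO added by pin tool (agonist mode). Intracellular calcium flux read as kinetic fluorescence on FDSS over 2 min at 1 s intervals.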
In general terms: qHTS replaces the single test concentration by a dilution series.
On to `COC(=O)c1c(Cl)c(Cl)c(C(=O)OC)c(Cl)c1Cl`, for which the “activation” value is 16.4%.
As for `c1ccc2cc3c4ccccc4c4ccccc4c3cc2c1`, the “activation” value is 2.76%.
Same read-out and setting: in the case of `Cn1cc(S(C)=O)c(=O)c2ccc(F)cc21` (stereo unspecified) it was -2.7% [at 35.6 µM]; in that of `O=Cc1ccc(C(=O)O)cc1`, 4.68%; in that of `CCC(=O)OCc1ccccc1`, -0.683%.
As for `CCCCCC(=O)O[C@]1(C(C)=O)CC[C@H]2[C@@H]3CCC4=CC(=O)CC[C@]4(C)[C@H]3CC[C@@]21C`, the Potency entry was “inactive”.
On to `BrC1CCC(Br)C(Br)CCC(Br)C(Br)CCC1Br` (stereo unspecified), for which the Potency result was “inactive”.
`O=[N+]([O-])c1ccc2c(c1)Cc1ccccc1-2`: the Potency result was “inactive”.
As for `CCC1COC(=O)O1` (stereo unspecified), the “activation” value is 0.658%.
With `C=C(C)C(=O)OCCCCCCOC(=O)C(=C)C`, the “activation” value was 2.22%.
For the molecule `O=[N+]([O-])c1ccccc1Nc1ccccc1`, the “activation” value is 6.01%.
For `CCN1CCCC(OC(=O)C(c2ccccc2)c2ccccc2)C1` (stereo unspecified), the Potency was 75.6 nM (active).
With `O=C1CCCCCCCCCCCCCCCO1`, the “activation” value was 7.86%.
Regarding `O=C(O[C@@H](C(=O)O)[C@@H](OC(=O)c1ccccc1)C(=O)O)c1ccccc1`, the “activation” value was -0.0687%.
On the same count and under the same terms, in the case of `CN(C)CCCNCCCN(C)C` it was -1.48%; in that of `CCC(=O)OC(C)c1ccccc1` (stereo unspecified), -0.436%; in that of `CC(C)CC(C)(N)C#N` (stereo unspecified), 0.824%.
For the molecule `Cc1cc(C)cc(O)c1`, the “activation” value was -3.94%.
As for `C=C(C)[C@@H]1CCC2=CC(=O)C[C@@H](C)[C@]2(C)C1`, the “activation” value was 15.8%.
Still for that read-out and setting: the result for `O=c1[nH]c(=O)c2ccccc2o1` reads 2.81% [at 35.6 µM].
Regarding `COCCOCCOCCOCCO`, the “activation” value was -0.85%.
Regarding `CCCCCCCCCCCCCCC(=O)NC(CO)CCCCCCCCCCCCCC` (stereo unspecified), the “activation” value was 1.15%.
On to `C[C@@H]1CCC[C@H](C)N1CCCC(O)(c1ccccc1)c1ccccn1` (stereo partly specified), for which the “activation” value is 5.05% [at 35.6 µM].
In the case of `CCCCCCCCCC(C)=O`, the “activation” value is 0.104%.
In the case of `CN(C)c1ccc(C(=N)c2ccc(N(C)C)cc2)cc1`, the Potency entry was “inactive”.
With `CCCCCCCCCC/C=C/C#N`, the “activation” value is -0.141%.
Consider `CNC(=O)Nc1ccc(Cl)c(Cl)c1`, for which the “activation” value is 10.2%.
In the case of `[Cl][Eu]([Cl])[Cl]`, the “activation” value is -5.82%.
On to `c1cnc2cc3c(cc2n1)C1CNCC3C1`, for which the “activation” value is -9.94% [at 35.6 µM].
Regarding `Nc1c(NC/C=C\COc2cc(CN3CCCCC3)ccn2)c(=O)c1=O`, the activation is 1.98% [at 15.9 µM].
As for `FC(F)(F)C(Cl)(Cl)Cl`, the “activation” value is 1.36%.
Same read-out and setting: in the case of `CCc1ccc(C=O)cc1` it was -3.96%.
In the case of `COC(=O)Cc1cccc2ccccc12`, the “activation” value is -0.559%.
Regarding `CCCc1c2oc(C(=O)O)cc(=O)c2cc2c(=O)cc(C(=O)O)n(CC)c12`, the “activation” value was 2.09% [at 35.6 µM].
Take `O=C(O)Cc1ccc(CCNS(=O)(=O)c2ccc(Cl)cc2)cc1`: the “activation” value was -2.81% [at 35.6 µM].
Still for that read-out and setting: in the case of `Cc1cc(C)c(C(=O)O)c(C)c1` it was -2.67%.

The next assay addresses Muscarinic acetylcholine receptor M1 (Homo sapiens) (UniProt P11229). The experiment in a line: Cholinergic receptor muscarinic 1 (CHRM1) small molecule antagonists, cell-based qHTS assay (AID 1963588). Also: nearly all actives have a fitted effect of over 40% in size. Also: potency is read from the fitted curve at half-maximal effect. To be noted: CHRM1-CHO antagonist mode, calcium flux fluorescence; series mostly up to 61.5 µM; activity, negative = inhibition: at the top concentration. A digest of the protocol: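 CHRM1-CHO calcium-flux assay, antagonist mode. Cells were seeded 18 h, dye-loaded 1 h at 37 C and given compound for 5 min at RT, then acetylcholine was added at 50nM. FDSS fluorescence was read 3 min; 15 concentrations, three runs.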
On to `COC(=O)c1c(Cl)c(Cl)c(C(=O)OC)c(Cl)c1Cl`, for which the Potency result was “inactive”.
On to `c1ccc2cc3c4ccccc4c4ccccc4c3cc2c1`, for which the “activity, negative = inhibition” value is -6.58%.
As to `Cn1cc(S(C)=O)c(=O)c2ccc(F)cc21` (stereo unspecified), the “activity, negative = inhibition” value was -3.42% [at 28.3 µM].
Regarding `O=Cc1ccc(C(=O)O)cc1`, the “activity, negative = inhibition” value was -10.5%.
The same measure, in the same setting: the result for `CCC(=O)OCc1ccccc1` reads -10.9%.
On the same count and under the same terms, the result for `CCCCCC(=O)O[C@]1(C(C)=O)CC[C@H]2[C@@H]3CCC4=CC(=O)CC[C@]4(C)[C@H]3CC[C@@]21C` reads -4.09% [at 28.3 µM].
For `BrC1CCC(Br)C(Br)CCC(Br)C(Br)CCC1Br` (stereo unspecified), the “activity, negative = inhibition” value is 0.144%.
Turning to `O=[N+]([O-])c1ccc2c(c1)Cc1ccccc1-2`, the Potency entry was “inactive”.
Turning to `CCC1COC(=O)O1` (stereo unspecified), the “activity, negative = inhibition” value was 3.9%.
Consider `C=C(C)C(=O)OCCCCCCOC(=O)C(=C)C`, for which the “activity, negative = inhibition” value was -12%.
Take `O=[N+]([O-])c1ccccc1Nc1ccccc1`: the “activity, negative = inhibition” value is -21.1%.
Turning to `CCN1CCCC(OC(=O)C(c2ccccc2)c2ccccc2)C1` (stereo unspecified), the Potency is 4100 nM (active).
On to `O=C1CCCCCCCCCCCCCCCO1`, for which the “activity, negative = inhibition” value was -17.2%.
Still for that read-out and setting: the result for `O=C(O[C@@H](C(=O)O)[C@@H](OC(=O)c1ccccc1)C(=O)O)c1ccccc1` reads -4.75%; that for `CN(C)CCCNCCCN(C)C`, 1.95%.
`CCC(=O)OC(C)c1ccccc1` (stereo unspecified): the “activity, negative = inhibition” value was 6.38%.
On to `CC(C)CC(C)(N)C#N` (stereo unspecified), for which the “activity, negative = inhibition” value was -2.57%.
As for `Cc1cc(C)cc(O)c1`, the Potency entry was “inactive”.
Consider `C=C(C)[C@@H]1CCC2=CC(=O)C[C@@H](C)[C@]2(C)C1`, for which the “activity, negative = inhibition” value was -13.9%.
Take `O=c1[nH]c(=O)c2ccccc2o1`: the “activity, negative = inhibition” value was 2.48% [at 28.3 µM].
For `COCCOCCOCCOCCO`, the “activity, negative = inhibition” value was -8.13%.
Regarding `CCCCCCCCCCCCCCC(=O)NC(CO)CCCCCCCCCCCCCC` (stereo unspecified), the “activity, negative = inhibition” value was 7.71%.
In the case of `C[C@@H]1CCC[C@H](C)N1CCCC(O)(c1ccccc1)c1ccccn1` (stereo partly specified), the “activity, negative = inhibition” value was -23.2% [at 28.3 µM].
Same read-out and setting: in the case of `CCCCCCCCCC(C)=O` it was -4.12%; in that of `CCCCCCCCCC/C=C/C#N`, 18%; in that of `CNC(=O)Nc1ccc(Cl)c(Cl)c1`, -4.87%.
Turning to `[Cl][Eu]([Cl])[Cl]`, the “activity, negative = inhibition” value was -8.96%.
On to `c1cnc2cc3c(cc2n1)C1CNCC3C1`, for which the “activity, negative = inhibition” value is 5% [at 28.3 µM].
As for `Nc1c(NC/C=C\COc2cc(CN3CCCCC3)ccn2)c(=O)c1=O`, the activity, negative = inhibition is -18.5% [at 12.6 µM].
For `FC(F)(F)C(Cl)(Cl)Cl`, the “activity, negative = inhibition” value is -7.18%.
In the case of `CCc1ccc(C=O)cc1`, the “activity, negative = inhibition” value is 7.52%.
For `COC(=O)Cc1cccc2ccccc12`, the “activity, negative = inhibition” value is 2.74%.
On to `CCCc1c2oc(C(=O)O)cc(=O)c2cc2c(=O)cc(C(=O)O)n(CC)c12`, for which the “activity, negative = inhibition” value is 12.5% [at 28.3 µM].
As to `O=C(O)Cc1ccc(CCNS(=O)(=O)c2ccc(Cl)cc2)cc1`, the “activity, negative = inhibition” value was -5.09% [at 28.3 µM].
Take `Cc1cc(C)c(C(=O)O)c(C)c1`: the “activity, negative = inhibition” value is -15.6%.

Another assay has the same target. The experiment in a line: Cholinergic receptor muscarinic 1 (CHRM1) small molecule agonists, cell-based qHTS assay (AID 1963589). Also: nearly all actives have a fitted effect of over 35% in size. To be noted: CHRM1-CHO cells, agonist mode, calcium flux fluorescence; series mostly up to 76.8 µM; activation: at the top concentration. Summed up: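 Stable CHRM1-CHO cells (human receptor) were incubated 18 h, dye-loaded for 1 h at 37 C and exposed to test compounds for agonist activity, with calcium-dependent fluorescence followed kinetically.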
With `COC(=O)c1c(Cl)c(Cl)c(C(=O)OC)c(Cl)c1Cl`, the Potency entry was “inactive”.
As to `Cn1cc(S(C)=O)c(=O)c2ccc(F)cc21` (stereo unspecified), the “activation” value is -0.511% [at 35.3 µM].
Take `O=Cc1ccc(C(=O)O)cc1`: the “activation” value was -0.234%.
For `CCC(=O)OCc1ccccc1`, the “activation” value is -0.201%.
For the molecule `CCCCCC(=O)O[C@]1(C(C)=O)CC[C@H]2[C@@H]3CCC4=CC(=O)CC[C@]4(C)[C@H]3CC[C@@]21C`, the Potency entry is “inactive”.
On to `BrC1CCC(Br)C(Br)CCC(Br)C(Br)CCC1Br` (stereo unspecified), for which the Potency entry is “inactive”.
For the molecule `O=[N+]([O-])c1ccc2c(c1)Cc1ccccc1-2`, the Potency entry was “inactive”.
Consider `CCC1COC(=O)O1` (stereo unspecified), for which the “activation” value was -0.613%.
Regarding `C=C(C)C(=O)OCCCCCCOC(=O)C(=C)C`, the “activation” value was 4.17%.
As for `O=[N+]([O-])c1ccccc1Nc1ccccc1`, the “activation” value was 1.68%.
In the case of `CCN1CCCC(OC(=O)C(c2ccccc2)c2ccccc2)C1` (stereo unspecified), the “activation” value was -0.558% [at 35.3 µM].
In the case of `O=C1CCCCCCCCCCCCCCCO1`, the “activation” value was 1.19%.
Turning to `O=C(O[C@@H](C(=O)O)[C@@H](OC(=O)c1ccccc1)C(=O)O)c1ccccc1`, the “activation” value was 0.689%.
Turning to `CN(C)CCCNCCCN(C)C`, the “activation” value was -0.492%.
As for `CCC(=O)OC(C)c1ccccc1` (stereo unspecified), the “activation” value is -0.515%.
For the molecule `CC(C)CC(C)(N)C#N` (stereo unspecified), the “activation” value is -0.468%.
`Cc1cc(C)cc(O)c1`: the “activation” value is -0.132%.
In the case of `C=C(C)[C@@H]1CCC2=CC(=O)C[C@@H](C)[C@]2(C)C1`, the “activation” value was -0.094%.
Same read-out and setting: in the case of `O=c1[nH]c(=O)c2ccccc2o1` it was 53.2% [at 35.3 µM]; in that of `COCCOCCOCCOCCO`, -0.176%; in that of `CCCCCCCCCCCCCCC(=O)NC(CO)CCCCCCCCCCCCCC` (stereo unspecified), 5.34%.
Turning to `C[C@@H]1CCC[C@H](C)N1CCCC(O)(c1ccccc1)c1ccccn1` (stereo partly specified), the “activation” value was 0% [at 35.3 µM].
`CCCCCCCCCC(C)=O`: the “activation” value is -0.148%.
For `CN(C)c1ccc(C(=N)c2ccc(N(C)C)cc2)cc1`, the Potency result is “inactive”.
With `CCCCCCCCCC/C=C/C#N`, the “activation” value was -0.101%.
Take `CNC(=O)Nc1ccc(Cl)c(Cl)c1`: the “activation” value was 10%.
In the case of `[Cl][Eu]([Cl])[Cl]`, the “activation” value is 0.108%.
As to `c1cnc2cc3c(cc2n1)C1CNCC3C1`, the “activation” value was -0.761% [at 35.3 µM].
With `Nc1c(NC/C=C\COc2cc(CN3CCCCC3)ccn2)c(=O)c1=O`, the activation was -0.0227% [at 15.8 µM].
As to `FC(F)(F)C(Cl)(Cl)Cl`, the “activation” value is -0.258%.
With `CCc1ccc(C=O)cc1`, the “activation” value is 0.0781%.
Consider `COC(=O)Cc1cccc2ccccc12`, for which the “activation” value was -0.69%.
On to `CCCc1c2oc(C(=O)O)cc(=O)c2cc2c(=O)cc(C(=O)O)n(CC)c12`, for which the “activation” value is -0.453% [at 35.3 µM].
On to `O=C(O)Cc1ccc(CCNS(=O)(=O)c2ccc(Cl)cc2)cc1`, for which the “activation” value was 0.0841% [at 35.3 µM].
On to `Cc1cc(C)c(C(=O)O)c(C)c1`, for which the “activation” value is 0.16%.
